Sfp inh = qHTS Assay for Inhibitors of Bacillus subtilis Sfp phosphopantetheinyl transferase (PPTase). 4'-phosphopantetheinyl transferase ffp (Bacillus subtilis), Q9F4F7. Biochemical Sfp PPTase activity, qHTS. 310,000 compounds, 3.5% hits. AID 1490, 2009. Potency, µM, inactives show largest response in the series, negative = inhibition, most hits filed as inhibitors;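 also: the enzyme is Sfp with the accession as filed and its product quenches rhodamine fluorescence; 0% = enzyme reaction without inhibitor and -100% = no enzyme wells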
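Fluorescence-quenching assay: 15 nM Sfp-PPTase preincubated 15 min at room temperature with compound, then 5 uM rhodamine-CoA and 12.5 uM BHQ-2-labelled YbbR peptide added. Fluorescence (ex 525/em 598 nm) read at start and after 30 min; difference gives rate.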
HP1b binding inh = HTS for Inhibitors of HP1-beta Chromodomain Interactions with Methylated Histone Tails. 390,000 compounds, 0.56% hits. Chromobox protein homolog 1 (Homo sapiens), P83916. Potency, µM (doses to about 114 µM), inactives show at the top dose activity change, negative = inhibition, most hits filed as inhibitors. AlphaScreen HP1-beta / biotin-H3K9me3 peptide binding; also: nearly all actives have a fitted effect of over 70% in size
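AlphaScreen: HP1-beta (50 nM) preformed 30 min with biotin-H3(1-18)K9me3 peptide (50 nM) in PBS pH 7.4, 0.01% Tween-20. Compound added for 30 min at RT, then streptavidin donor/nickel chelate acceptor beads (10 ug/mL) for 30 min.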
JMJD2A Tudor inh = qHTS Assay for Inhibitors of JMJD2A-Tudor Domain | AlphaScreen JMJD2A-Tudor / H3K4me3 peptide binding | AID 504339, 2011 | 390,000 compounds, 4.4% hits | Potency, µM (series often up to 114 µM), for the others: top-dose activity change, negative = inhibition, hits mostly inhibitors; also: % is scaled to controls: 0 for no effect and ±100 for the full control effect; nearly all actives have a fitted effect of over 50% in size
Target sequence (O75164 whole entry, looked up, the tested form may be a part): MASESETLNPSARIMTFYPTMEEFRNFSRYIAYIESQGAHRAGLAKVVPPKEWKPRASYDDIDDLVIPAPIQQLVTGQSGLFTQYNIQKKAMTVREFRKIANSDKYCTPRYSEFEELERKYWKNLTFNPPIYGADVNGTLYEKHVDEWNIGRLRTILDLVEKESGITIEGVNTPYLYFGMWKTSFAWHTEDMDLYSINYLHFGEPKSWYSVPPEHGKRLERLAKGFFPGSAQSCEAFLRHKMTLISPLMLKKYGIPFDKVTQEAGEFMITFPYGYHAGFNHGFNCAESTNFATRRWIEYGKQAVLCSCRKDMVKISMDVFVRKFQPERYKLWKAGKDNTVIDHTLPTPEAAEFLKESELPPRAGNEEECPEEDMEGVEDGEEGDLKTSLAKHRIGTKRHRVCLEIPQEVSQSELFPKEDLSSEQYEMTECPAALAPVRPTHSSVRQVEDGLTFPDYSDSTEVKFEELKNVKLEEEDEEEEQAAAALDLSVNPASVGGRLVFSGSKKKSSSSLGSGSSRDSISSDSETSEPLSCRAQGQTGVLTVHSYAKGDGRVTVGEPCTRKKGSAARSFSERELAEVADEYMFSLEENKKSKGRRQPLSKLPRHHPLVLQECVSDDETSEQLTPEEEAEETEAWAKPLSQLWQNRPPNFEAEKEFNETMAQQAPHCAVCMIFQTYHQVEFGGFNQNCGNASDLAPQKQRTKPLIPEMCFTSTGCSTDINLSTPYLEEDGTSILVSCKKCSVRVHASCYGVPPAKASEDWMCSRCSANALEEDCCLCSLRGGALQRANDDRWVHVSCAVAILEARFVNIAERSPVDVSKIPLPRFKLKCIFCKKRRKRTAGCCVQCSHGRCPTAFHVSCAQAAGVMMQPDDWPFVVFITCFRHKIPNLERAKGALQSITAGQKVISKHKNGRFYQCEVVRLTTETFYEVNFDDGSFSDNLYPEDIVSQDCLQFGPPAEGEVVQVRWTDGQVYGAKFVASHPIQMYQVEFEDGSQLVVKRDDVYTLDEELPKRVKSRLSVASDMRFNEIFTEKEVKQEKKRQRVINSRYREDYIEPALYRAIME
PLK1 PBD inh = qHTS for Inhibitors of PLK1-PDB (polo-like kinase 1 - polo-box domain): Primary Screen; Serine/threonine-protein kinase PLK1 (Homo sapiens), P53350; Plk1 PBD binding of FITC phosphopeptide, fluorescence polarization; Potency, µM, inactives show max response, negative = inhibition, usual class: inhibitors; 360,000 compounds, 2.8% hits; AID 720504, 2013; also: series mostly up to about 57 µM; % is scaled to controls: 0 for no effect and ±100 for the full control effect; nearly all actives have a fitted effect of over 65% in size
G9a inh = qHTS Assay for Inhibitors of Histone Lysine Methyltransferase G9a; G9a H3K9 monomethylation, AlphaScreen, 2 h; Potency, µM (highest dose often 102 µM), for the others: at the highest dose activity, negative = inhibition, usual class: inhibitors; 350,000 compounds, 8.8% hits; AID 504332, 2011; also: % is scaled to controls: 0 for no effect and ±100 for the full control effect; nearly all actives have a fitted effect of over 75% in size
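G9a (20 nM) was preincubated 15 min with compound, then reacted 2 h at room temperature with 500 nM biotin-H3K9 peptide and 20 µM SAM. Monomethyl-H3K9 detected by AlphaScreen using anti-H3K9me1 antibody.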
BAZ2B inh = qHTS Assay for Inhibitors of BAZ2B. Bromodomain adjacent to zinc finger domain protein 2B (Homo sapiens), Q9UIF8. AlphaScreen BAZ2B-H3K14Ac peptide displacement. Potency, µM (doses to about 114 µM), without a hit: at the top dose activity change, negative = inhibition, most hits filed as inhibitors. 360,000 compounds, 4.4% hits; also: % is scaled to controls: 0 for no effect and ±100 for the full control effect; nearly all actives have a fitted effect of over 60% in size
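AlphaScreen displacement: compounds (up to 110uM) incubated 30 min at room temperature with a preformed 50 nM BAZ2B/50 nM biotinylated H3K14Ac peptide complex in PBS pH 7.4 with Tween-20. Donor and acceptor beads at 10 ug/mL final added, 20 min light-protected before reading.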
The depositor's hits bear a star; ? = inconclusive; . = no result given; ! = a repeat was not active; [ ] = dose if it differs, or a comment. Shown are actives, neighbours in structure and some others; about 12% of the full set was active somewhere. Calls follow the shape of the dose curve; as a rule, active = well fitted curve in the direction sought with a large enough effect; inconclusive = small, poorly fitted or top-dose-only effect, or another doubt; inactive = no such curve, though single readings can be large; an effect the other way counts as inactive or inconclusive. Potency is read from the fitted curve at half-maximal effect.

SMILES | Sfp inh | HP1b binding inh | JMJD2A Tudor inh | PLK1 PBD inh | G9a inh | BAZ2B inh
COc1cccc(N2CCN(c3cnc4ccccc4n3)CC2)c1 | 79µM* | 104% | 30% | -5% | 74% | 14%
CCCCCc1nc2sc3c(c2c(=O)n1NC(=O)c1ccc([N+](=O)[O-])cc1)CC(C)(C)OC3 | 8% | -19% | ? | -12% | 71µM* | -10%
COc1cccc(NC2=C(C#N)C(=O)NC(c3cccc(OC)c3O)S2)c1 (stereo unspecified) | 25µM* | 22% | -8% | -27% | 45µM* | -27%
O=C(OCC#CCSc1nnc(-c2cccc3ccccc23)o1)c1ccccc1 | . | . | 51% | . | . | .
O=C(CN1CCN(S(=O)(=O)c2ccccc2)CC1)Nc1ccc(N2CCOCC2)cc1 | 9% | 19% | -9% | -8% | ? | -5%
CCN(CC)CCOC(=O)c1ccc(NC(=O)CCCN2C(=O)/C(=C\c3cccs3)SC2=S)cc1 | 50µM* | ? | 25µM* | 9% | . | 20µM*
COc1cccc2cc(C(=O)Oc3ccccc3)c(=O)oc12 | -7% | 21% | -20% | -7% | . | ?
Cc1[nH]c2ccccc2c1/C=N/NC(=O)CCC(=O)Nc1ccccc1 | 7% | -19% | -17%[11.4 µM] | 24µM* | -8% | -14%
CCOC(=O)C1(C)CCCCCN1C(=O)c1csnn1 (stereo unspecified) | . | . | . | -13% | . | .
CCN1C(=O)/C(=C2/C=CC=CN2C)SC1=S | ? | ? | -24% | -10% | ? | ?
CCN(CC)c1ccc(C=Nc2ccc(N(C)C)cc2)c(O)c1 | 50µM* | ? | 56µM* | 67% | 0.56µM* | 32µM*
COc1cc2nc(Nc3cccc(C)c3)nc(N)c2cc1OC | . | 22% | -19% | . | -47%[59 µM] | -14%
Fc1ccc(Br)cc1C1C=C(c2ccc(Br)s2)Nc2ncnn21 (stereo unspecified) | 56µM* | 19% | ? | -5% | 10µM* | ?
Cn1c(=O)c(-c2cc(F)cc(F)c2)nc2cnc(N3CCNCC3)nc21 | -1% | . | . | . | -4%[0.501 µM] | .
O=C(CSc1nc2c(cnn2-c2ccccc2)c(=O)[nH]1)N1N=C(c2cccs2)CC1c1ccc(F)cc1 (stereo unspecified) | 5% | 7% | -11% | ? | 28µM* | -26%
CC[C@]12c3[nH]c4cc(-c5ccco5)ccc4c3CCN1C(=O)[C@@H](CC(=O)NCCC1=CCCCC1)C[C@@H]2C(=O)N1CCN(C(=O)C2CC2)CC1 | . | 7% | ? | 21µM* | . | .
COCCNc1nc(NCCOc2ccccc2)c2sc(-c3ccccc3)cc2n1 | . | . | . | 1% | . | .
COc1ccc(-c2[nH]c(-c3ccc(F)cc3)nc2SCC(=O)Nc2ccc(OC)c(OC)c2)cc1 | . | -17% | ? | . | -4%[59 µM] | 0%
COC(CN1C(=O)C(=O)/C(=C(/O)c2ccccc2)C1c1ccccn1)OC (stereo unspecified) | 3% | 31% | -1% | -1% | 50µM* | -36%
Cc1cc(C)cc(NC2=C(c3ccccc3)C(=O)c3ccccc32)c1 | . | ? | 13µM* | . | 8.9µM* | 13µM*
O=C(COC(=O)c1c2c(nc3ccccc13)/C(=C\c1ccco1)CC2)NC1CCCC1 | . | ? | ? | 9.5µM* | . | .
O=c1cc(/N=C/c2coc3cc(Br)ccc3c2=O)[nH]c(=S)[nH]1 | 14% | 9% | -25% | -17% | -44% | ?
CCCCN1C(=O)CN(C2CCCCCC2)C(=O)C1c1ccc(OCC)c(OC)c1 (stereo unspecified) | . | 34% | -14% | . | 2%[59 µM] | -1%
O=C(Oc1oc(-c2ccco2)nc1C=Nc1ccccc1)c1ccco1 | 11µM* | 33% | -14% | 3µM* | ? | -5%
CCOC(=O)C1CCN(C(=O)c2sc3nc(-c4ccccc4)cn3c2C)CC1 | 1% | 9% | -17% | 4% | ? | -29%
SMILES | Sfp inh | HP1b binding inh | JMJD2A Tudor inh | PLK1 PBD inh | G9a inh | BAZ2B inh
CSc1ccc(C(=O)c2[nH]c(=O)[nH]c2C)cc1 | -12% | 11% | -23% | ? | 11µM*! | -1%
COc1ccc(-c2[nH]c(-c3ccc(F)cc3)nc2SCC(=O)NCc2ccco2)cc1OC | -11% | 31% | -23% | -16% | 89µM* | 5%
COCCNC(=O)CSc1nc2scc(-c3ccccc3)c2c(=O)[nH]1 | 16% | 14% | -10% | -23% | 50µM* | -23%
COc1ccc(/C=C2\SC(=S)N(CC(=O)OCC(=O)Nc3ccc(C)cc3Cl)C2=O)cc1 | -24% | 5% | ? | -8% | 14µM* | -26%
Cc1ccc(C(=O)NN2C(=O)/C(=C/c3cccn3C)SC2=S)cc1 | 20µM* | ? | ? | 14% | ? | 22µM*
O=C(N/C(=C\c1ccco1)C(=O)N1CCCC1)c1ccccc1 | -11% | 13% | -6% | -12% | 40µM* | -2%
Cc1c(-c2nc(-c3ccc4c(c3)OCO4)no2)nnn1-c1cccc(C(F)(F)F)c1 | . | 32% | -1% | . | 4%[59 µM] | 0%
CCC1C(=O)CC2CCN3C(=O)CCC1C23 (stereo unspecified) | 15% | 18% | 2% | . | . | .
O=C(Nc1cccc(F)c1)N1CCCC2(CCN(C(=O)c3csnn3)CC2)C1 | 0% | . | . | . | 10%[12.7 µM] | .
Cc1cccc(NC(=S)Nn2cnnc2)c1C | 10µM* | 6% | -10% | ? | . | ?
CN1CCN(C(=O)c2cccc(-c3ccc4nncn4c3)c2)CC1 | . | . | . | 1% | . | .
Cc1cccnc1NC(=O)CSc1ncnc2sc(C)c(C)c12 | . | -65% | ? | -18% | 50µM* | ?
C=CCNc1nc(C(=O)OCC(=O)c2ccc(OC)cc2OC)cs1 | . | 22% | -8% | -2% | 21% | 7%
CCCCn1c(=S)[nH]c2cc(S(=O)(=O)N3CCOCC3)ccc21 | . | 42% | ? | 3% | . | .
COc1cccc2cc(-c3ccnc(=S)[nH]3)oc12 | 5% | . | . | . | 0% | 3%
O=c1c(-c2ccc(Cl)cc2)nc2cnc(N3CCNCC3)nc2n1Cc1ccc(F)cc1 | 45µM* | . | . | . | -6%[12.7 µM] | .
COc1ccc(Cl)cc1Nc1nc(-c2sc(NC(=O)c3ccco3)nc2C)cs1 | ? | -5% | ? | -23% | ? | ?
O=C(Nc1ccc(CN2CCOCC2)cc1)c1cccc(-c2cc3ccccc3oc2=O)c1 | -6% | 15% | -25% | -1% | ? | 79µM*
O=C(CCNC(=O)N1CC(=O)Nc2ccccc21)NCCc1ccc(Cl)cc1 | . | . | . | 1% | . | .

Compound activity deposited in PubChem by National Center for Advancing Translational Sciences (NCATS).
